Screening data: PubChem, National Center for Advancing Translational Sciences (NCATS)
Casp7 inh – caspase-7 (human) inhibition, allosteric or competitive; P55210; recombinant caspase-7, Ac-DEVD-AFC fluorescence rate; Potency, µM (top dose mostly 57.5 µM), hits mostly inhibitors; 75,000 tested, 0.02% active; AID 889; active = well fitted inhibition curve with a large enough effect in the main read-out, with a control signal flat, not every such curve was filed as active; inconclusive = small, poorly fitted or top-dose-only effect, or a change in a side signal
Casp1 inh – allosteric or competitive inhibitors of human caspase-1; P29466; Caspase-1 enzyme, Ac-WEHD-AFC fluorogenic rate; Potency, µM (titrated, usually from 57.5 µM), actives largely listed as inhibitors; 75,000 tested, 0.03% active
USP2a inh – inhibitors of human ubiquitin-specific protease USP2a | O75604 | USP2a enzymatic assay, qHTS inhibition | Potency, µM (titrated, usually from 38.3 µM), usual class: inhibitors | 60,000 tested, 0.1% active; note: nearly all actives have a fitted effect of over 60% in size
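Coupled readout: USP2-cleaved Ub-PLA2 (20nM final) turns over NBD C6-HPC (20uM final), Ex 460nm/Em 535nm after 2.5 h, time-zero read flagging artifacts. Enzyme (20nM final, pH 8.0 Tris) given 30 min RT with compound first; NEM defines full inhibition.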
Numbers stand for hits; - = inactive; ? = inconclusive; . = no result given; [ ] = remark or other dose. A selection: hits, their analogues and other compounds. The true share with any hit is near 0.12%. Unless noted, calls come from the whole dose curve; as a rule, active = well fitted curve in the direction sought with a large enough effect; inconclusive = small, poorly fitted or top-dose-only effect, or another doubt; inactive = no such curve, though single readings can be large; an effect the other way counts as inactive or inconclusive.

SMILES	Casp7 inh	Casp1 inh	USP2a inh
Cc1cc(F)ccc1OC1C=CC(c2ccc3c(c2)OCO3)OC1CO (stereo not drawn)	-[11.5 µM]	-[11.5 µM]	.
C=COCC1CN2C(CCC(C)C2c2ccc(Br)cc2)C(=O)O1 (stereo not drawn)	-[11.5 µM]	-[11.5 µM]	.
CO[C@@H]1/C=C\CC(=O)N[C@@H](C)C(=O)OC[C@H](NS(=O)(=O)c2ccc(C)cc2)[C@H](C)/C=C\CC(=O)OC[C@H]1C	-[11.5 µM]	-[11.5 µM]	.
COc1cccc(NC(=O)c2cccs2)c1	-	-	-
O=C(O)c1c(-c2c3ccc(=O)cc-3oc3cc(O)ccc23)cc2ccccc2c1-c1ccccc1	-[11.5 µM]	-[11.5 µM]	.
O=C1Cc2ccccc2C(=O)N1CCc1ccccc1	6.3µM	5µM	.
COc1ccc(-c2c(O)c3c(OC)c4c(cc3oc2=O)OC(C)(C)C=C4)cc1	-	-	10µM
COc1ccc(CNc2ncncc2-c2ccoc2)c(OC)c1	-	-	-
NS(=O)(=O)c1ccc(N=Nc2nc3[nH]c(=O)[nH]c(=O)c3[nH]2)cc1	-[11.5 µM]	-[11.5 µM]	.
CCCCCCC(=O)N1CCC(c2nc3c(nnn3Cc3ccccc3Cl)c(=O)[nH]2)CC1	13µM	-	.
COC(=O)C/C=C1\c2ccccc2C(OC)C1C (stereo not drawn)	-[11.5 µM]	-[11.5 µM]	.
Cc1ccc(S(=O)(=O)n2c3ccccc3c3nnc(C(=O)c4ccccc4)nc32)cc1	-[11.5 µM]	-[11.5 µM]	.
COc1ccc(-c2c(O)c3c(OC)c4c(cc3oc2=O)OC(C)(C)CC4)cc1	-	-	-
O[C@@H](COc1cccc2ccccc12)CN1CCOCC1	-[11.5 µM]	-[11.5 µM]	.
CC(C)OC(=O)C[C@H](NC(=O)OC(C)(C)C)c1ccccc1	-[11.5 µM]	-[11.5 µM]	.
O=C(c1ccc(Cl)c(Cl)c1)N(Cc1ccco1)c1ccc(O)cc1	13µM	-	-
O=C(Oc1cccc2c(O)cccc12)c1ccccc1	-	-	13µM
O=C(O)CCN1C(=O)c2ccccc2C1=O	-	-	-
O=c1ccn([C@@H]2O[C@@H](COP(=O)(O)OP(=O)(O)O)[C@H](O)[C@@H]2O)c(=O)[nH]1	-	-	-
CC(=O)OC[C@H]1O[C@@H](O/N=C(\C)CCN2CCc3nc(-c4ccccc4)c(-c4ccccc4)cc3C2)[C@H](OC(C)=O)[C@@H](OC(C)=O)[C@H]1OC(C)=O	-[11.5 µM]	-[11.5 µM]	.
COc1ccc(COC(=O)N/N=C2/C[C@@H](O)[C@@H](O)[C@@H]3[C@@H]4C(=O)N(c5cccc(Oc6ccccc6)c5)C(=O)[C@H]4CC[C@@H]23)cc1	-[11.5 µM]	-[11.5 µM]	.
C/C=C\C[C@@H](C)[C@@H](O)[C@H]1C(=O)N[C@@H](CC)C(=O)N(C)CC(=O)N(C)[C@@H](CC(C)C)C(=O)N[C@@H](C(C)C)C(=O)N(C)[C@@H](CC(C)C)C(=O)N[C@@H](C)C(=O)N[C@H](C)C(=O)N(C)[C@@H](CC(C)C)C(=O)N(C)[C@@H](CC(C)C)C(=O)N(C)[C@@H](C(C)C)C(=O)N1C	-	-	.
O=C(COc1ccccc1)N(Cc1ccco1)c1ccc(O)cc1	-	-	-
C[C@@H]1/C=C\CC(=O)OC[C@H](C)C(=O)N2CCC[C@@H]2C(=O)OC1	-[11.5 µM]	-[11.5 µM]	.
CO[C@H]1COC(=O)C/C=C\[C@H](C)[C@@H](OC)COC(=O)[C@H](C)COC(=O)C/C=C\[C@@H]1C	-[11.5 µM]	-[11.5 µM]	.
SMILES	Casp7 inh	Casp1 inh	USP2a inh
O=C1[C@@H]2[C@H]3[C@H](O)[C@H](O)C/C(=N/OC[C@@H](O)COCc4ccco4)[C@H]3CC[C@H]2C(=O)N1c1ccc(F)cc1F	-[11.5 µM]	-[11.5 µM]	.
COCCCN1C(=O)c2[nH]nc(-c3ccccc3O)c2C1c1cccc(Cl)c1 (stereo not drawn)	-	-	-
Cc1cc(-c2ccc(N=Nc3cc(S(=O)(=O)O)c4ccccc4c3N)c(C)c2)ccc1N=Nc1cc(S(=O)(=O)O)c2ccccc2c1N	-	-	.
O=C(C1CCCCC1)N1CCC(c2nc3c(nnn3Cc3ccccc3Cl)c(=O)[nH]2)CC1	?	-	-
O=C(c1ccc(S(=O)(=O)N2CCC(c3nc4ccccc4[nH]3)CC2)cc1)N1CCOCC1	-	-	13µM
Cc1c(C)c2c(c(C)c1O)CC[C@@](C)(CCC[C@@H](C)CCC[C@@H](C)CCCC(C)C)O2	-	-	7.9µM
Cc1c(C)c2c(c(C)c1O)CC[C@@](C)(C(=O)O)O2	-	-	-
Cc1cc(O)c(-c2n[nH]c3c2C(c2cccc(O)c2)N(Cc2cccnc2)C3=O)cc1Cl (stereo not drawn)	32µM	-	-
COC(=O)C1=C(C)N(Cc2ccccc2)C2=C3C(=O)OCCC3[C@@](O)(C(=O)OC)C(=O)N2C1c1ccccc1 (stereo partly drawn)	-[11.5 µM]	-[11.5 µM]	.
COc1ccc2c(c1)Cc1sc(NC(=O)c3cccs3)nc1-2	?	32µM	-
O=C(c1ccc(S(=O)(=O)N2CCC(c3nc4ccccc4s3)CC2)cc1)N1CCOCC1	-	-	.
COC(=O)c1ccccc1	-	-	.
